High-throughput results deposited in PubChem by National Center for Advancing Translational Sciences (NCATS).
TRPML1 ag: qHTS for Agonists of the Human Mucolipin Transient Receptor Potential 1 (TRPML1); Mucolipin-1 (Homo sapiens), Q9GZU1; TRPML1-expressing cells, Ca2+ dye fluorescence, FDSS; activation, % (no concentration beside the values); hit rate 0.12% among 410,000; AID 624414, 2012; in the data active = activation above about 50%; inconclusive = mostly about 30% to 49%; note: 0% is about no effect
Target sequence (Q9GZU1 whole entry, looked up): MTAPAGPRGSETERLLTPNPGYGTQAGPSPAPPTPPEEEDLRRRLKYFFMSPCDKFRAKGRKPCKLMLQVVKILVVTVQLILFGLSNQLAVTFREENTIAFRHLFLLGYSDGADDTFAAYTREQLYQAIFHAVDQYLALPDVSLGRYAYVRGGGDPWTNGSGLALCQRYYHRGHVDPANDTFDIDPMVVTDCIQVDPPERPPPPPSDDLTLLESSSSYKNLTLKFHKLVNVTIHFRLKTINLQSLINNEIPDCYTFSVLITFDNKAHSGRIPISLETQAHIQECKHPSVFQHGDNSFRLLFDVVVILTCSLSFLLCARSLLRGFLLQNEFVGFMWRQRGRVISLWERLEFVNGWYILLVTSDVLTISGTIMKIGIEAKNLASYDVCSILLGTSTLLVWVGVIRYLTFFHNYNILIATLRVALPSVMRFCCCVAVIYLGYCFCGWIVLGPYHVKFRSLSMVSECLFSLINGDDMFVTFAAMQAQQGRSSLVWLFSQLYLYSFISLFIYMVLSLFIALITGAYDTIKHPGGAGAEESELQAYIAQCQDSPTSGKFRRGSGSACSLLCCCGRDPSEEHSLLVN
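Agonist activity was taken from a 110 s kinetic Ca2+ dye read on the FDSS after pinning compounds onto TRPML1-DL cells. The cells were seeded at 1,500/well with Tet inducer, incubated about 16 h, then dye-loaded at room temperature.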
TRHR PAM: qHTS for Small Molecule Agonists and Allosteric Enhancers of Human TRH Receptor: Primary Screen for Enhancers. Thyrotropin-releasing hormone receptor (Homo sapiens), P34981. hit rate 0.66% among 360,000. TRHR cells, fluo-8 calcium fluorescence, EC20 TRH enhancement. AID 493056, 2011. enhancement, % at 2 µM; in the data active = enhancement above about 30%; note: 0% is about no effect
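TRHR-expressing cells loaded with fluo-8 calcium dye were read kinetically (ex 480/em 530) during compound addition, then stimulated with an EC20 of TRH (10 nM final). Enhancement of the Gq-mediated intracellular calcium response was scored.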
TRHR ag: qHTS for Small Molecule Agonists and Allosteric Enhancers of Human TRH Receptor: Primary Screen for Agonists; TRHR cells, calcium flux fluo-8, FDSS agonist mode; hit rate 0.18% among 360,000; Thyrotropin-releasing hormone receptor (Homo sapiens), P34981; activation, % at 2 µM; in the data active = activation above about 30%; note: 0% is about no effect
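Read-out: compound-evoked intracellular calcium rise in TRHR cells, fluo-8 dye, kinetic FDSS fluorescence at 1 s/cycle following a 10-cycle baseline. Cells cultured overnight before dye loading (30 min–1.5 h, RT).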
TRPML1 blocker: qHTS for Inhibitors of the Human Mucolipin Transient Receptor Potential 1 (TRPML1); TRPML1-inducible cells, Ca2+ dye fluorescence, FDSS; stronger effect = lower value; inhibition of EC80 agonist-evoked calcium signal; activity change, negative = inhibition, % (test concentration not listed); hit rate 0.02% among 390,000; AID 624415, 2012; in the data active = activity change below about -50%; inconclusive = between about -30% and that limit;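 note: stimulus is agonist 54-4 at its EC80 concentration; % is set by controls: 0 for no effect and ±100 for the full control effect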
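Tet-induced TRPML1-DL cells loaded with Ca8 no-wash calcium dye were read kinetically on FDSS. Compound addition was followed by EC80 agonist 54-4 (4 uM final); inhibition was read over 110 s.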
TRPV1 potentiator: HTS Assay for Compounds that Act as Potentiators of the Vanilloid Receptor 1; TRPV1-expressing cells, Fluo-8 calcium influx, capsaicin EC20 potentiation; Transient receptor potential cation channel subfamily V member 1 (Homo sapiens), Q8NER1; AID 540277, 2011; hit rate 0.02% among 320,000; potentiation, % at 8.33 µM; in the data active = potentiation above about 80%; inconclusive = between about 30% and that limit; note: 0% is about no effect
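Fluo-8 calcium influx in TRPV1-expressing cells, kinetic read (ex 480/em 520 nm). Compound added and read 3 min for agonist activity, followed by capsaicin at EC20 final and 2 min further read for enhancement.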
TRPV1 ag: HTS Assay for Compounds that Act as Agonists of the Vanilloid Receptor 1; Transient receptor potential cation channel subfamily V member 1 (Homo sapiens), Q8NER1; TRPV1-expressing cells, Fluo-8 calcium influx, agonist mode; activation, % at 8.33 µM; hit rate 0.19% among 320,000; in the data active = activation above about 80%; inconclusive = between about 30% and that limit; note: 0% is about no effect
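Fluo-8 calcium influx in TRPV1-expressing cells, kinetic read (ex 480/em 520 nm). Compound added and read 3 min for agonist activity, followed by capsaicin at EC20 final and 2 min further read for enhancement.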
Starred values were filed as active, the others as inactive; ? = inconclusive; · = no result given; ! = not confirmed by another sample. An excerpt weighted towards active compounds, which were near 0.99% of everything screened.

SMILES	TRPML1 ag	TRHR PAM	TRHR ag	TRPML1 blocker	TRPV1 potentiator	TRPV1 ag
Cc1ccc(S(=O)(=O)c2nc(-c3ccccc3Cl)oc2NCCCN2CCOCC2)cc1	0.3	34.5*	1.0	35.1	0.8	2.0
NS(=O)(=O)c1ccc(NC(=O)c2nc(S(=O)(=O)Cc3ccccc3F)ncc2Cl)cc1	-0.7	·	·	·	·	·
CN(C)c1ccc(/C=C/c2ccc3ccccc3n2)cc1	52.3*!	15.9	38.2*	-11.0	14.1	25.9
COc1ccc(C(=O)NCc2nnc(SCC(=O)NCCc3ccccc3)o2)cc1	-0.2	35.6*	-0.4	-7.8	7.1	-3.0
COc1ccc(C(=O)O)cc1NC(=S)NC(=O)/C=C/c1ccc(C(C)C)cc1	0.8	32.2*	-0.7	-22.0	4.6	-4.9
CCc1ccc(S(=O)(=O)N(C(C)=O)c2ccc3oc4c(c3c2)CCCC4)cc1	20.5	1.6	-1.1	-2.4	·	·
COc1cc(OC)c(/C=C/c2ccc3ccccc3n2)c(OC)c1	5.1	·	·	·	·	·
C=CCNC(=O)/C(=C/c1cn(-c2ccccc2)nc1-c1cccc([N+](=O)[O-])c1)NC(=O)c1ccccc1	2.1	4.3	-0.2	19.8	?	-0.6
Cc1ccc(S(=O)(=O)Nc2ccccc2N2CCOCC2)cc1	64.5*	-1.2	18.8	-8.8	-2.9	6.4
Cc1ccc(N(C(C)C(=O)N2CCN(Cc3ccccc3)CC2)S(C)(=O)=O)cc1 (configuration not stated)	0.4	36.7*	-4.0	-20.3	20.5	-4.0
CCN(CC)c1ccc2cc(C(N)=O)c(=O)oc2c1	-0.2	3.8	-0.5	0.5	-7.9	-5.5
CCOC(=O)c1cc(C(=O)OCC)c(=O)[nH]c1C	-0.3	1.1	-0.9	2.0	0.5	-2.2
CCCC(=O)N(c1ccc2oc3c(c2c1)CCCC3)S(=O)(=O)c1ccc(CC)cc1	63.8*	-11.4	1.5	-24.9	·	·
CC(=O)NC(Cc1ccc([N+](=O)[O-])cc1)C(=O)NCC(N)C(=O)c1ccccc1 (configuration not stated)	-0.2	·	·	·	·	·
C1CCC(Nc2nc3nonc3nc2N2CCSCC2)C1	2.6	31.7*	-0.3	14.8	9.1	-3.2
CCCOc1ccc(C(=O)NNC(=S)NC(=O)c2cccs2)cc1	53.4*	-2.3	13.4	-7.2	4.3	10.2
CCOc1ccc(S(=O)(=O)N2CCCC2)cc1	0.9	-1.2	-0.3	-11.8	-24.7	1.2
O=C(Nc1ccc(S(=O)(=O)NCc2ccco2)cc1)c1ccncc1	-0.3	-0.9	0.9	9.1	2.2	0.9
Cc1ccc2c(c1)nnn2C1CCN(C(=O)NCc2ccccc2)CC1	-0.7	2.2	-0.7	-9.2	-13.3	88.7*
COCCCN1C(=O)c2ccccc2CC1(C)C(=O)NC1CCCCC1 (configuration not stated)	-0.1	-2.8	-0.5	-1.5	·	·
Cn1c(=O)c(NCCO)c2c3c(cccc31)C(=O)c1ccccc1-2	92.7*	8.1	268.9*	-4.2	·	·
Cc1ccccc1S(=O)(=O)N1CCN(S(=O)(=O)c2ccc3c(c2)OCCO3)CC1	·	2.2	0.3	·	·	·
Cc1c(Cl)cccc1NC(=O)CN1C(=O)COc2ccc(S(=O)(=O)N3CCOCC3)cc21	3.0	-0.6	-0.2	3.8	·	·
Cc1cccc(C(=O)NCC(=O)OC(C(=O)Nc2cc(C(F)(F)F)ccc2Cl)c2ccccc2)c1 (configuration not stated)	·	-7.0	2.3	·	·	·
O=C(Cn1c(=O)oc2ccccc21)Nc1nnc(N2CCCCCC2)s1	-1.1	30.4*	-0.7	-1.4	-10.2	-3.7
SMILES	TRPML1 ag	TRHR PAM	TRHR ag	TRPML1 blocker	TRPV1 potentiator	TRPV1 ag
CCOC(=O)C1=C(C)N(c2ccc(Cl)cc2)C(=O)NC1c1cccc([N+](=O)[O-])c1 (configuration not stated)	0.6	-3.6	-1.2	15.3	-1.7	-11.5
CCCCCCCC(=O)N/N=C(\C)c1ccc(O)cc1O	56.6*	-2.5	0.6	-11.4	-0.2	4.9
CC(=O)Nc1ccc(Nc2c3c4c(cccc4n(C)c2=O)C(=O)c2ccccc2-3)cc1	1.8	-6.4	5.0	1.0	-18.2	6.4
Cc1c(C(=O)Nc2cc(F)cc(F)c2)cnn1-c1ccccc1	0.7	37.2*	1.5	15.3	6.6	0.3
CCOC(=O)[C@H]1[C@H]2COc3ccc(Br)cc3[C@@H]2N2C(=O)c3ccc(C)cc3NC(=O)[C@@]12C	2.0	-1.9	0.5	30.8	12.8	80.5*
CCS(=O)(=O)N1CC(=O)N(c2ccc(C)c(C)c2)C(C)(C(=O)NC2CCCCC2)C1 (configuration not stated)	0.2	42.3*	-0.2	-1.2	·	·
Cc1c(C(=O)O)nn(-c2cccc(C(F)(F)F)c2)c(=O)c1C#N	-0.1	-11.1	0.0	-0.6	3.4	2.1
O=C(Cn1cc(CN(Cc2ccccc2)Cc2ccccc2)nn1)Nc1cc(C(F)(F)F)ccc1Cl	·	0.1	-1.5	·	·	·
O=S(=O)(c1ccc2c(c1)OCCO2)N1CCN(S(=O)(=O)c2c(Cl)cc(C(F)(F)F)cc2Cl)CC1	·	4.0	-2.2	·	·	·
Cc1ccc2nc(NCCCN3CCOCC3)c(C=NCCCN3CCOCC3)c(=O)n2c1	0.6	31.8*	0.3	3.5	5.2	-0.6
CCOC(=O)C1CCN(C(=O)c2cc3cc(Br)ccc3oc2=O)CC1	-0.4	-3.7	-0.2	15.4	-7.2	-0.8
COc1ccc(CNC(=O)Cc2c(C)c3ccc(O)cc3oc2=O)cc1	0.4	2.8	-0.6	9.5	·	·
CCC(Cn1nnc2ccccc2c1=O)NC(=O)Nc1ccc(C)c(C)c1 (configuration not stated)	0.0	-13.1	-0.4	-69.1*	·	·
CCN(CC)c1ccc(-c2nnc(SCC(=O)NCc3ccco3)n2CC)cc1	-1.4	·	·	·	·	·
COC(=O)c1ccc(NC(=O)CSCc2ccccc2C)cc1	0.1	39.5*	0.0	0.2	-3.2	27.4
O=C(Nc1ccc2c3c(cccc13)CC2)c1ccc(Br)o1	-1.0	7.9	-0.5	16.3	-6.9	84.9*
COc1cccc(NC(=O)CN2C(=O)C3(SCC(=O)N3c3cc(C)cc(C)c3)c3ccccc32)c1 (configuration not stated)	2.7	-9.1	0.7	4.7	·	·
O=C(COc1ccccc1C(=O)Nc1cccnc1)Nc1ccc(Br)cc1	-0.9	·	·	·	·	·
COc1ccc(NC(=O)c2c(NCc3cccs3)sc3c2CCCCC3)cc1	-0.4	-1.6	0.8	-6.9	·	·
CCOC(=O)c1ccc(NC(=O)Cn2cc(C(=O)C3CC3)c3ccccc32)cc1	0.5	6.0	3.0	-8.1	·	·
CCOc1ccc(CCNC(=O)c2cccc(NC3=NC4CS(=O)(=O)CC4S3)c2)cc1 (configuration not stated)	-0.2	33.9*	-0.9	-1.5	-6.7	2.0
